mHTT CaM bind: mHTT-calmodulin interaction abrogation; P42858; AlphaScreen His-mHTT/GST-CaM binding, luminescence; inhibition, % at 15 µM; 190,000 compounds, 3.6% hits; AID 1671202;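 also: 0% = both proteins with DMSO and 100% = one protein alone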
Pf apPOL inh: Pf-apPOL DNA polymerase inhibition | 210,000 compounds, 0.25% hits | AID 1794808 | inhibition, % at 10 µM | Recombinant Pf-apPOL, molecular beacon fluorescence, 1.5 h
Starred values were filed as active, the others as inactive; x = not tested or not shown. Shown is part of a subset that was picked to be rich in hits. Rule as the data show it: active = inhibition above about 50%; inactive = the rest.

SMILES | mHTT CaM bind | Pf apPOL inh
O=C(CC1(O)C(=O)N(Cc2ccc(Cl)cc2)c2ccccc21)c1ccc([N+](=O)[O-])cc1 (configuration not stated) | 86* | -9
O=C1CCC(=O)N1c1ccccc1N1CCOCC1 | x | -2
Cc1cccc(C(=O)Nc2c3c(nn2-c2cccc(C)c2C)CSC3)c1 | 6 | -6
COc1ccc([N+](=O)[O-])cc1C1Oc2ccccc2C2CC(c3cccs3)=NN21 (configuration not stated) | 28 | 0
Cc1ccc(/C=C2\C(=O)Nc3ccc(Br)cc32)cc1 | 43 | -9
Cc1ccnc(Nc2nc(CC(=O)Nc3ccc4c(c3)OCCO4)cs2)c1 | 16 | 0
COc1ccc(-c2ccc(CN3C(C(C)C)C(=O)N(Cc4cn(CCC5OCCO5)nn4)CCS3(=O)=O)cc2)cn1 (configuration not stated) | 45 | 4
CC(C)(C)N=C1Nc2ccccc2NC12CCCN(C(=O)NCc1cccc(F)c1)C2 (configuration not stated) | 99* | -4
COc1ccc(-c2cc(C(F)(F)F)n3ncc(C(=O)N4CCN(C)CC4)c3n2)cc1OC | -1 | 0
O=C(CN1C(=O)C(c2ccc(F)cc2)=NC12CCCCC2)Nc1ccc(Cl)cc1 | 77* | -10
COc1ccc(NS(=O)(=O)c2ccc3[nH]c4c(c3c2)CCCCC4)cc1 | 57* | -2
NNC(=O)CNC(=O)c1ccccc1 | 0 | 62*
Cn1c(COc2ccccc2)nn(CN2CCC3(CC2)OCCO3)c1=S | -8 | x
Cc1cccc(-n2nc3c(c2NC(=O)C2CCCCC2)CS(=O)(=O)C3)c1C | -3 | -9
CCOc1ccc(C2Oc3c(cc(Br)cc3OC)C=C2[N+](=O)[O-])cc1OC (configuration not stated) | 38 | -9
O=[N+]([O-])c1ncn(CNc2cc(Br)cc3cccnc23)n1 | 65* | -2
Oc1ccc(C2CC3CCC2C3)cc1O (configuration not stated) | 54* | -2
COc1ccc(C2CC(=O)Nc3n[nH]c(-c4ccccc4)c32)c(OC)c1 (configuration not stated) | 80* | 1
CC1=CC(=O)C(Br)=CC1=NS(=O)(=O)c1ccc(C)cc1 | 64* | -9
CCc1ccc(OCC(=O)Nc2c(C)cccc2CC)cc1 | -12 | 1
CCCNC(=O)c1cc2c(s1)N(C)CCC2 | 2 | -4
O=C(c1ccc(S(=O)(=O)Cc2ccccc2Cl)c([N+](=O)[O-])c1)N1CCCC1 | 4 | -4
CN(C)c1ccc(C2C3=C(CCCC3=O)Nc3nc(SCc4ccccc4F)[nH]c(=O)c32)cc1 (configuration not stated) | 52* | -5
Cc1nc2ccccn2c1-c1csc(Nc2ccc(N)cc2)n1 | 63* | 1
COc1cccc(Oc2nccnc2N2CCC(C(=O)NCCC(C)C)CC2)c1 | 10 | -2
SMILES | mHTT CaM bind | Pf apPOL inh
CCn1c(N2CCC(C(=O)NCc3ccc(OC)cc3)CC2)cc(=O)n(C)c1=O | 57* | -6
COc1ccccc1/C=C1\SC(=O)N(Cc2ccc(Cl)cc2)C1=O | 2 | 0
O=C(c1cccc(F)c1)N1CCN(Cc2noc(-c3cccc(Cl)c3)n2)CC1 | 28 | -7
COc1cc(/C=C2\C(=O)ON=C2C)ccc1OCc1ccccc1Cl | -8 | 0
COc1cc(CN2CCN(S(=O)(=O)c3ccc([N+](=O)[O-])cc3)CC2)cc(OC)c1O | 11 | -5
COc1ccc(C2CC(c3ccco3)=Nc3ccccc3S2)cc1OC (configuration not stated) | 46 | -2
O=C1OC(c2ccccc2Br)=N/C1=C\c1ccc(I)cc1 | -3 | 4
CSc1ccc(NC(=O)CN2C(=O)C3CCCN3C(=O)c3ccc(F)cc32)cc1 (configuration not stated) | 4 | -9
CCOC(=O)CCC(=O)Nc1ccc(N2CCCCC2=O)c(OC)c1 | -5 | -4
O=C(O)c1ccc(/C=C/c2ccc3cccc(O)c3n2)cc1 | 7 | 5
Cc1ccc(C2CC(c3ccccc3)=Nc3ccccc3S2)cc1 (configuration not stated) | x | -7
OCCCn1c(-c2ccc(I)cc2)csc1=Nc1ccccc1 | 70* | -5
CC1(C)CC(=O)C2=C(C1)Nc1ccccc1N(C(=O)C(F)(F)F)C2c1cccnc1 (configuration not stated) | 4 | 63*
O=C(Nc1cccc2c1CCCC2)c1cccc([N+](=O)[O-])c1 | 3 | 2
O=C(NC(Oc1ccccc1)C(Cl)(Cl)Cl)c1ccc([N+](=O)[O-])cc1 (configuration not stated) | 38 | -3
O=C1OCCN1C(=O)[C@H]1[C@H](c2ccc(Cl)cc2)C(c2ccc(F)cc2)=NN1c1ccccc1 | 72* | 2
Cc1cccc(CN2N=C(C(=O)N3CCCCC3)S(=O)(=O)c3ccccc32)c1 | -5 | -3
COc1ccc(OCC2c3cc(OC)c(OC)cc3CCN2C(=O)c2c(F)cccc2F)cc1 (configuration not stated) | 30 | 82*
Cc1cc(/C=C2\SC(=O)NC2=O)c(C)n1-c1ccc(I)cc1 | 12 | 7
O=C1OC(c2cc(Cl)ccc2Cl)=N/C1=C\c1cccc([N+](=O)[O-])c1 | -1 | -8
COc1ccc(C2CC(=O)C3=C(C2)Nc2ccccc2NC3c2cccc(C(F)(F)F)c2)cc1 (configuration not stated) | 17 | 8
O=[N+]([O-])c1ccc(NN=Cc2ccccc2)c([N+](=O)[O-])c1 | x | -5
CCCC(=O)N1CCCC(c2ccnc(Nc3cccc(F)c3)n2)C1 (configuration not stated) | 62* | -1
OC1(C(F)(F)F)CC(/C=C/c2cccs2)=NO1 (configuration not stated) | -2 | 4
CSc1ccc(N2CC(c3nnc(NC(=O)c4c(F)cccc4F)o3)CC2=O)cc1 (configuration not stated) | 38 | -2
SMILES | mHTT CaM bind | Pf apPOL inh
CNC(=O)c1cc(Nc2nnc(-c3ccc(C)c(S(N)(=O)=O)c3)c3ccccc23)ccc1OC | 27 | 6
CCOC(=O)c1c(NC(=O)c2snnc2C)c2cc([N+](=O)[O-])ccc2n1C | x | -11
CCCNC(=O)c1ccc2ncc3c(=O)n(-c4ccc(F)cc4)[nH]c3c2c1 | 12 | 0
C=CCNC(=O)CC1Sc2ccccc2NC1=O (configuration not stated) | -4 | -1
Nc1c(Oc2ccccc2)c(Oc2ccccc2)c(N)c2c1C(=O)c1ccccc1C2=O | 97* | -3
Cc1cccc(NC(=O)CN(C)S(=O)(=O)c2ccc3[nH]c4c(c3c2)CCCC4)c1 | 64* | 3
COc1ccccc1C(=O)NC1CCc2[nH]c3c(C)cc(Cl)cc3c2C1 (configuration not stated) | 92* | -3
C=CCn1c(=N)n(CC(O)c2ccc(Br)cc2)c2ccccc21 (configuration not stated) | 6 | -3
O=C(NC1CCCCC1)C1CC(=O)N(c2ccc(F)cc2)C1 (configuration not stated) | 5 | -3
COc1cc(-c2c(CCO)sc3ccccc23)cc(OC)c1OC | 97* | -13
Oc1ccc(N=Cc2ccc(OCc3ccccc3)cc2)cc1 | 35 | 0

Screening results: PubChem BioAssay, University of Kansas High Throughput Screening Laboratory
